Assay results reported in the supplement of paper PMC3334620.
The full ranking holds about 33,000 sequences; the median of “E-score (-0.5 to 0.5)” is about -0.021, and the highest 2% start at about 0.32. This is one part of a sample in which the highest values are shown more often than they occur.

target: T1, Zap1 (UniProt P47043); assay: PBM E-score (8-mer binding enrichment) (E-score (-0.5 to 0.5)); higher = stronger / more preferred TF binding; conditions: protein concentration: 200 nM; construct: GST-full length
T1 sequence: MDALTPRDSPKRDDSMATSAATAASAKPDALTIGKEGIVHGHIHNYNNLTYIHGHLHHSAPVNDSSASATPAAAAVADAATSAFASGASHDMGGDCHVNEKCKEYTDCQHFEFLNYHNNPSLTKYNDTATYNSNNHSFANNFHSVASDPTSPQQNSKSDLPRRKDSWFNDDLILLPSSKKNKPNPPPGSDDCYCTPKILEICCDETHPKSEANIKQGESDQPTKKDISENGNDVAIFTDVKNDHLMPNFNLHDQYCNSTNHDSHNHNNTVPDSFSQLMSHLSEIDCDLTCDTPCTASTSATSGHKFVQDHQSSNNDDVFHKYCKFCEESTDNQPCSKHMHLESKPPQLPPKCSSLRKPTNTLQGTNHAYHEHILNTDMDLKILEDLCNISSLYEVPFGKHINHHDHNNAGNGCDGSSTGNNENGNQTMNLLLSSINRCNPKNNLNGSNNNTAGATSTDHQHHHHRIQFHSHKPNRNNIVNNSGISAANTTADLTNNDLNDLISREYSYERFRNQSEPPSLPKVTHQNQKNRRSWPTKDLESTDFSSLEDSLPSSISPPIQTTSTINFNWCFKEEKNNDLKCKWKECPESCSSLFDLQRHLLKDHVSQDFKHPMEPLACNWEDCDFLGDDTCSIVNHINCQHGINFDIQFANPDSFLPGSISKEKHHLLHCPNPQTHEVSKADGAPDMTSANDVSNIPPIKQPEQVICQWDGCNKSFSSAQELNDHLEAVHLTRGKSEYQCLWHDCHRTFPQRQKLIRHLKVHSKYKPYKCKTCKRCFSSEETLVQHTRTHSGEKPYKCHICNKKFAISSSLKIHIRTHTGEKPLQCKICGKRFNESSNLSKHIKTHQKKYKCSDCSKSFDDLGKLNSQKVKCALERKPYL
Protocol: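 Universal 'all 10-mer' protein binding microarrays (Agilent AMADID 015681) probed with GST-tagged S. cerevisiae TFs (full-length or DBD) made by in vitro transcription/translation (PURExpress), about 100-200 nM. Bound TF was detected with fluorescent anti-GST. Each ungapped 8-mer (which stands for itself and its reverse complement) is scored by the PBM enrichment score (E-score), a modified Wilcoxon-Mann-Whitney statistic from -0.5 to +0.5, computed with the Universal PBM Analysis Suite. Scale: above 0.35 generally sequence-specific binding.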

Sequence | PBM E-score
CACCATGA | 0.00417
ACCCCATG | 0.255
CCCCACGC | -0.0232
CAAAACTG | 0.0208
CCAACCAC | 0.256
GGGGGTAA | -0.0883
ACCAAGGG | 0.178
GCGGTCAC | 0.313
AGGGTAGG | 0.32
ACATACCT | 0.118
CAACCCCG | 0.211
AAGTAACA | -0.0158
CCGGGTAC | 0.348
ACCCTTTA | 0.415
ACGAGAGT | -0.197
CTCTACGA | -0.0991
CCTGCTCG | -0.0742
CCAACCCC | 0.224
TCCATTCA | 0.0213
CAGGTCAG | 0.0791
CACCCGGA | 0.235
ACCCCCAA | -0.0064
GTGGGTTA | 0.404
ACGTCATA | -0.0571
AAACCCCA | 0.261

Sequence | PBM E-score
AACCAACA | 0.254
AGGTTACA | 0.453
CAGGTTAC | 0.424
AAAAGGGA | -0.0112
CTCACATC | -0.0546
ACTACCAT | 0.269
AATTCCGT | -0.0101
TACTGGGA | 0.0284
CGTCGAGC | -0.244
AGAGTCAT | -0.0584
CTGATAAA | 0.121
CCGGTACG | -0.136
CGTAGCGA | -0.251
CGATGGCG | -0.284
CATCAGGA | 0.0932
CCCCCGAA | -0.164
CCGAGACC | 0.197
CTAACCCA | 0.326
AAGGGAAC | 0.0495
TGAACCCA | 0.242
AAAGGTCA | 0.449
GACTCTCC | -0.236
ATCCCTAA | 0.006
AGGTAACT | 0.237
AATCAAAG | 0.0185

Sequence | PBM E-score
AGGTCGTG | 0.353
AGAAGCTA | -0.265
GAGGGCAA | -0.0412
CCATAAAC | 0.0419
ACCCAGCC | -0.139
CAGCCCAC | -0.113
TATAACAA | 0.291
CGTGACCA | 0.35
AGGGGCTG | -0.0614
GGATAAAC | 0.149
CAGGTTCG | -0.158
AGGTAAGA | 0.125
CTGTTATA | 0.115
CAAAACTC | 0.0001
CGGCTCGA | -0.172
AGGTTAGA | 0.185
GGGTTTAA | 0.242
CGTAACAA | 0.201
GTACTGAA | 0.317
ACCACCCC | -0.00264
CAAGGGCC | 0.0489
CGGTTACA | 0.411
GCATAACC | 0.414
GAGCGCCA | -0.291
CCACAAGG | 0.33

Sequence | PBM E-score
AGGTCACA | 0.359
TGTCACAA | 0.0989
AAAGGTTG | 0.336
AGAGCTAC | -0.184
TGATTGAA | 0.154
CCCTAGAA | 0.177
AACGGTTC | 0.107
ATCGTTCA | 0.092
GGGGTTAC | 0.464
AACAACCT | 0.273
AGCAAGCA | -0.167
GACAACCA | 0.252
CCAAAAAC | 0.256
ATAGCAGG | 0.0205
CAATCCAG | -0.0505
ATACCCCA | 0.383
AAAGGTAA | 0.361
AGTGGTTA | 0.434
ACAAAAAA | 0.317
CTGTAAAC | 0.16
AGCTTTAT | -0.0486
AATCCCGA | 0.0192
CAAGGGTG | 0.262
AACGACCT | 0.211
ATTGGTTA | 0.402

Sequence | PBM E-score
AAAACCCT | 0.362
AAGGGTCC | 0.274
AGCTGTCC | -0.225
ACCTCTAC | 0.259
GAGCTAGC | -0.179
CCCTCGAG | 0.159
CACCATAA | 0.0248
AAACCATA | 0.202
AGCAACAG | -0.195
CTAGGGTC | 0.309
ACCCTGAG | 0.378
CTAACCTC | 0.305
CCGCCCAC | 0.0267
AGAAACTC | -0.0693
CACGGGTA | 0.237
GTCTCCCA | -0.252
CCCTTTAA | 0.286
ATCAGTAC | -0.0201
CGGTTGAA | 0.221
GTCCCTAA | 0.109
CCTGCAAG | -0.043
GACCCTAC | 0.311
CAAAAACC | 0.302
CCGGGTTC | 0.247
ACCCTCGT | 0.358

Sequence | PBM E-score
CTGGCCGA | -0.318
GGGGCCTA | -0.136
ACAACCGT | 0.0867
ACTGGTTC | 0.0663
CATAACAA | 0.179
AGCTCTCG | -0.212
GGTGGTTA | 0.433
AGGGGTAT | 0.258
CGTTGTGA | -0.151
AATCACAC | 0.0533
AGGGTATA | 0.407
CTTACAAA | 0.0824
GAACCGGA | 0.0894
AGGTTACT | 0.457
CGGGTCGC | 0.0356
CGGTCATA | 0.201
AACCTAAT | 0.204
GAGCTTAA | -0.0983
TGTGTTAA | 0.0894
AAAGGTCG | 0.323
CTTTCTTC | -0.0581
TGTACCAA | 0.0671
ACAGGTTC | -0.12
GGAGTTAC | 0.137
CAAATAAC | 0.322

Sequence | PBM E-score
CCCGGTTA | 0.25
CCGCCCCG | 0.341
ACACTTTC | -0.104
CTCGAAGA | 0.0261
AAGGTAAA | 0.187
AATGGTTC | 0.246
CTATGAGC | -0.127
CGGTCCCA | -0.0137
ATTCACTA | 0.0664
GAGGGTCC | 0.134
ACAAAGGC | 0.0392
GCATAGAC | -0.117
CGCCAATC | -0.11
TACCGTGA | 0.247
AGTACCTA | 0.299
ACCCGGTA | 0.329
CGTAATCA | 0.196
ATTTAACG | 0.023
ATCAGGGC | -0.249
AGGTAGTG | 0.268
GGGTTGCA | 0.352
GTGGGGTA | 0.368
